# Experimental data: PubChem BioAssay (NCI)
# Compounds without any hit were thinned out: in the full panel of roughly 83,000, 20% have a hit.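 Plates (96-well) were seeded with cells, treated with compound at one concentration, and incubated for 48 hours before percent growth was determined.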 Unmarked numbers belong to inactive results. The source made the active and inactive calls. Rule for the calls: active = growth percent below 10; inactive = the rest.
# Test system: TK-10 renal
# Assay: NCI-60 one-dose screen, 48 h (100 = growth as untreated, 0 = no growth, -100 = all killed)
# Conditions: 10 µM unless noted
row,Structure (SMILES),growth
1,CNC(=O)c1cc(Oc2ccc(NC(=O)Nc3ccc(Cl)c(C(F)(F)F)c3)c(F)c2)ccn1,-3.33% (active)
2,COCCOc1cnc2ccn([C@H](C)c3nnc4c(F)cc(-c5cnn(C)c5)cn34)c(=O)c2c1,105%
3,N#Cc1c(-c2ccc(Cl)cc2)csc1NC(=O)Nc1cccc(C(F)(F)F)c1,20.1%
4,CC(=O)C1CC(C)CCC1C(C)C (stereo not given),83.2%
5,O=C(COc1cccc(/C=C2\Cc3ccc(Cl)cc3C2=O)c1)Nc1nccs1,142%
6,O=C(Cn1ccnc1)Nc1ccc(-c2nc3ccccc3s2)cc1,81.8%
7,CN1CCC(CNc2ccc3ncc(-c4cccc(OC(F)(F)F)c4)n3n2)CC1,-4.7% (active)

# Test system: ACHN renal
# Assay: as above
# Conditions: 10 µM unless noted
row,Structure (SMILES),growth
1,C=CC(=O)N1CCC(Oc2cc3c(Nc4ccc(Cl)c(Cl)c4F)ncnc3cc2OC)CC1,-3.88% (active)
2,FC(F)(F)c1ccc(CNc2ccc(Cc3c[nH]c4ncc(Cl)cc34)cn2)cn1,31.6%
3,O=S1(=O)OC(c2cc(Cl)c(O)c(Br)c2)(c2cc(Cl)c(O)c(Br)c2)c2ccccc21,103%
4,CC(C)(C)OC(=O)N1CCC(O)[C@@H](O[Si](c2ccccc2)(c2ccccc2)C(C)(C)C)[C@H]1/C=C/c1ccccc1 (stereo not given in full),41.1%
5,Cc1cn(-c2cc(NC(=O)c3ccc(C)c(Nc4nccc(-c5cccnc5)n4)c3)cc(C(F)(F)F)c2)cn1,55.8%
6,Cc1cnc(Nc2ccc(OCCN3CCCC3)cc2)nc1Nc1cccc(S(=O)(=O)NC(C)(C)C)c1,-40.8% (active)
7,Cc1cccc(C)c1N1C(c2ccccc2)=NNC12C=CC(=O)c1c(O)cccc12 (stereo not given),88.6%
8,C=CC(=O)Nc1cccc(Nc2nc(Nc3ccc(N4CCN(C(C)=O)CC4)cc3OC)ncc2C(F)(F)F)c1,5.26% (active)
9,COc1ccc(/C(C)=C(\c2ccc(Cl)cc2)c2ccc(OCCN3CCCCCC3)cc2)cc1,67.3%
10,Cc1cc(C(=O)Nc2cc(Oc3ccc4nc(NC(=O)C5CC5)cn4n3)ccc2C)n(C)n1,37.3%
11,CO[C@H](C(=O)N[C@@H](CCCCNC(=O)OCc1ccccc1)C(=O)OC(C)(C)C)[C@@H]1Cc2cc3cc(OC4CC(OC5CC(O)C(O)C(C)O5)C(O)C(C)O4)c(C)c(O)c3c(O)c2C(=O)[C@H]1OC1CC(OC2CC(OC3CC(C)(O)C(O)C(C)O3)C(O)C(C)O2)C(O)C(C)O1 (stereo not given in full),-2.61% (active)
12,CCN(CCCOc1ccc2c(Nc3cc(CC(=O)Nc4cccc(F)c4)[nH]n3)ncnc2c1)CCOP(=O)(O)O,95.5%
13,CC/C=C\C[C@H]1C/C=C2/C(=O)C=C[C@@H]2C/C=C\CCCC(=O)O1,-89.3% (active)
14,Cc1cn(-c2cc(NC(=O)c3ccc(C)c(Nc4nccc(-c5cnccn5)n4)c3)cc(C(F)(F)F)c2)cn1,83.7%
15,COc1cc2ncnc3c2cc1OCCCCCN(C)Cc1ccc(Br)cc1N3,8.64% (active)
16,C[C@@]1(C(=O)Nc2ccc(F)nc2)CCCN1c1nc(Nc2cc(C3CC3)[nH]n2)c2cccn2n1,25.7%
17,C[C@]12O[C@H](C[C@]1(O)CO)n1c3ccccc3c3c4c(c5c6ccccc6n2c5c31)CNC4=O,-8.21% (active)
18,CCN1CCN(CCCN(C[C@H]2Cc3ccccc3CN2)[C@H]2CCCc3cccnc32)CC1,87.6%
19,COCc1c(-c2ccc(NC(=O)Nc3cc(C(F)(F)F)ccc3F)c(F)c2)c2c(N)ncnn2c1CN1CCOCC1,-1.81% (active)

row,Structure (SMILES),growth
1,COc1cc2cc(NCc3ccc(F)cc3)nc(C)c2cc1OC,60.4%
2,CC(=O)C1=C(C)NC(SCc2nnc(-c3ccc(C)cc3)o2)=NC1c1ccc(F)cc1 (stereo not given),92%
3,N#CC[C@H](C1CCCC1)n1cc(-c2ncnc3[nH]ccc23)cn1,52.1%
4,Cc1ccc(-[n+]2c3cc(N)c(C)cc3nc3cc(C)c(Nc4ccccc4)cc32)cc1,-92% (active)
5,COc1cc2cc(NCc3ccc(Cl)cc3)nc(C)c2cc1OC,54.8%
6,CC(=O)c1cnc2ccc(-c3cc(Cl)c(O)c(Cl)c3)nc2c1NC1CCC(CN(C)C)CC1 (stereo not given),-0.784% [2.5 µM] (active)
7,CCN(CC)c1cc2oc3cc(N)cc(=N)c-3nc2cc1C,17.6%
8,CO[C@H]1C[C@@H]2CC[C@@H](C)[C@@](O)(O2)C(=O)C(=O)N2CCCC[C@H]2C(=O)O[C@H]([C@H](C)C[C@@H]2CC[C@@H](O)[C@H](OC)C2)CC(=O)[C@H](C)/C=C(\C)[C@@H](O)[C@@H](OC)C(=O)[C@H](C)C[C@H](C)\C=C/C=C/C=C/1C,39.5%
9,COc1cccc(NC(=O)Nc2ccc(Nc3ncnc4sc5c(c34)CCN(C(=O)CCl)C5)cc2)c1,88.7%
10,CCN(CC)CCNC(=O)c1c(C)[nH]c(/C=C2\C(=O)Nc3ccc(F)cc32)c1C,-12.8% (active)
11,CO[C@@H](C)Cn1c(=O)n(C)c2cnc3ccc(-c4cncc(C(C)(C)O)c4)cc3c21,3.66% (active)
12,Cc1c(N)ccc(-c2ccc(N)c(C)c2S(=O)(=O)O)c1S(=O)(=O)O,108%
13,CNC(=O)c1cc(Oc2ccc(NC(=O)Nc3ccc(Cl)c(C(F)(F)F)c3)c(F)c2)ccn1,0.875% (active)
14,COCCOc1cnc2ccn([C@H](C)c3nnc4c(F)cc(-c5cnn(C)c5)cn34)c(=O)c2c1,80.3%
15,N#Cc1c(-c2ccc(Cl)cc2)csc1NC(=O)Nc1cccc(C(F)(F)F)c1,1.09% (active)
16,CC(=O)C1CC(C)CCC1C(C)C (stereo not given),87.8%
17,O=C(COc1cccc(/C=C2\Cc3ccc(Cl)cc3C2=O)c1)Nc1nccs1,91.8%
18,O=C(Cn1ccnc1)Nc1ccc(-c2nc3ccccc3s2)cc1,90.3%
19,CN1CCC(CNc2ccc3ncc(-c4cccc(OC(F)(F)F)c4)n3n2)CC1,-54.7% (active)
